Bioassay records from PubChem BioAssay.
An excerpt weighted towards active compounds, which were near 4.1% of everything screened.
hcDAF12 agonist: H. contortus DAF-12 activation, primary screen. HEK293 hcDAF-12 lit1-tk-luc reporter, luminescence; 0% DMSO, 100% Δ7-dafachronic acid. actives 1.4% (n = 370,000). activation, % at 6.8 µM;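 active = activation above the mean of all tested compounds plus 3 SD, cut at about 5.5% in these data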;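 note: 100% = response to 3 µM Δ7-dafachronic acid high control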
ssDAF12 agonist: activators of S. stercoralis DAF-12 nuclear receptor; HEK293 ssDAF-12/GRIP1 lit1-tk-luc reporter, luminescence; % of 3 µM dafachronic acid response; activation, % at 6.8 µM; actives 1% (n = 370,000); AID 652126;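 active = activation above the mean over all tested compounds plus 3 SD, cut at about 0.9% in these data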;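 note: 0% = DMSO-only wells and 100% = 3 µM delta7-dafachronic acid wells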
hgDAF12 agonist: activates the H. glycines DAF-12 receptor ligand-binding domain. HEK293 GAL4-hgDAF12 UAS-luciferase reporter, agonist luminescence; normalized to butyrate control. activation, % at 6.8 µM. actives 1.8% (n = 370,000). AID 687014;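 active = activation above a cutoff set at the mean of all screened compounds plus 3 SD, cut at about 10% in these data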;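 note: 0% = DMSO wells and 100% = sodium butyrate wells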
DAX1 inh-1: inhibits human nuclear receptor DAX1. P51843. HEK293 Gal4-DAX1 luciferase reporter, luminescence. inhibition, % at 6.75 µM. actives 0.99% (n = 340,000). AID 504766;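 active = inhibition above the mean over all tested compounds plus 3 SD, cut at about 4.2% in these data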;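 note: 0% = DAX1-transfected cells with DMSO and 100% = empty-vector control cells with DMSO; inhibition shows as a rise in luminescence from relieved DAX1 repression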
Target sequence (P51843 207-470 limits assumed): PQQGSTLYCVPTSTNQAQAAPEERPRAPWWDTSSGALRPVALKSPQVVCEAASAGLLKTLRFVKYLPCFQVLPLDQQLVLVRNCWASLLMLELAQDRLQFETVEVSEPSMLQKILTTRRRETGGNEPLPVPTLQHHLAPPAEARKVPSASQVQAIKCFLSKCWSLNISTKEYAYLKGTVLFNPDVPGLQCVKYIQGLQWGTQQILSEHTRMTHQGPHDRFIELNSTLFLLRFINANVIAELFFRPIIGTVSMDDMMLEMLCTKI
DAX1 inh-2: DAX1 (NR0B1) inhibition, primary screen; HEK293T StAR-luciferase reporter, SF-1/DAX-1 repression relief; inhibition, % at 6.8 µM; actives 1.1% (n = 370,000);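 active = inhibition above the mean over all tested compounds plus 3 SD, cut at about 3.6% in these data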;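 note: 0% = DAX-1 cells with DMSO and 100% = cells lacking DAX-1 with DMSO; higher inhibition means more luminescence from relief of DAX-1 repression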
DAX1 conf: NR0B1 (human) inhibition, confirmation; shares compounds with DAX1 inh-2; actives 87% (n = 2,400); inhibition, % at 6.8 µM; AID 652134; HEK293T StAR-promoter luciferase reporter, SF-1/DAX-1 repression;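 active = inhibition above the average of every tested compound plus 3 SD, cut at about 3.8% in these data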;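 note: 0% = DAX-1 cells with DMSO and 100% = no DAX-1 control cells with DMSO; active compounds raise luminescence by relieving repression of the StAR reporter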
SF1 AF2mut Luc: counter-screen for DAX1 inhibitors: nonselective inhibitors with SF-1 AF2 mutant; shares compounds with DAX1 inh-2; HEK293 StAR-luciferase, luminescence; inhibition, % at 6.8 µM; actives 78% (n = 2,400);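 active = inhibition above the mean of all tested compounds plus 3 SD, cut at about 3% in these data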;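 note: 0% = DAX-1 transfected cells with DMSO and 100% = cells without DAX-1 with DMSO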
LXRb hcDAF ctr: activates human LXR-beta, counter-screen for hcDAF-12 agonists | shares compounds with hcDAF12 agonist | HEK293 Gal4-LXR tk-luc reporter, luminescence, 24 h; normalized: DMSO 0%, positive control 100% | activation, % at 6.8 µM | 3,400 tested, under 10 active;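 active = mean percent activation of the reporter above a cutoff set as the average over tested compounds plus their standard deviation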
Target sequence (P55055 whole entry, looked up, the tested form may be a part): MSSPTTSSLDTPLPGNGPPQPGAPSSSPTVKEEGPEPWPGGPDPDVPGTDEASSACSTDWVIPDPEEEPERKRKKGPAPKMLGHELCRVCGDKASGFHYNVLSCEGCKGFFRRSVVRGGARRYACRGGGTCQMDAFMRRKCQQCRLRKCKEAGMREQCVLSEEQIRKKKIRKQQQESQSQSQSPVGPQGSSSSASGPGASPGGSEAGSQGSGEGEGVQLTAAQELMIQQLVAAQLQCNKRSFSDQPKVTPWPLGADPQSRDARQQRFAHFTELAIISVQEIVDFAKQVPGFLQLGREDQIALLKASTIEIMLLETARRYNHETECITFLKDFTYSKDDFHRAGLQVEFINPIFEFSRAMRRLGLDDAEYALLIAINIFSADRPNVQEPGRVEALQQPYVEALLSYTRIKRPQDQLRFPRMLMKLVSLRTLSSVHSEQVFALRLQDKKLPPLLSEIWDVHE
hcDAF12 ag: hcDAF-12 agonism, confirmation assay | shares compounds with hcDAF12 agonist | HEK293 hcDAF-12 lit1-tk-luc reporter, luminescence; % of Δ7-dafachronic acid response | activation, % at 6.8 µM | actives 61% (n = 3,400) | AID 743032;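 active = mean activation across triplicate tests above the threshold derived from the earlier primary screen, cut at about 5.5% in these data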;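 note: 0% = DMSO only wells and 100% = 3 µM Δ7-dafachronic acid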
hgDAF12 ag: confirmation of H. glycines DAF-12 agonists. shares compounds with hgDAF12 agonist. HEK293 GAL4-hgDAF12 luciferase reporter, agonist mode; percent of butyrate response. activation, % at 6.8 µM. actives 80% (n = 3,300);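 active = mean activation over triplicate wells above the hit cutoff derived from the earlier primary screen, cut at about 11% in these data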;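 note: 0% = DMSO low control and 100% = 2 mM sodium butyrate high control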
LXRb DAF12 ctr: activates human LXR-beta, counter-screen for DAF-12 agonists; activation, % at 6.8 µM; HEK293 Gal4-LXR luciferase reporter, 24 h; shares compounds with hgDAF12 agonist; 3,300 tested, under 10 active;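 active = mean activation of the triplicate above a set limit carried over from the primary screen, none filed active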
Active calls of the source: *; nt = no result shown; ! = not active in a repeat.

SMILES	hcDAF12 agonist	ssDAF12 agonist	hgDAF12 agonist	DAX1 inh-1	DAX1 inh-2	LXRb hcDAF ctr	hcDAF12 ag	others
COc1cc(C(=O)NC(=S)N2C[C@H]3C[C@H](C2)c2cccc(=O)n2C3)cc(OC)c1OC	1	-1	1	1	0	nt	nt
O=C1c2ccccc2-c2cc3ccccc3cc21	6.6*	1	6	2	0	0	7.1*
CCOC(=O)[C@]12Cc3c(cc(OC)c(OC)c3OC)[C@H]1N(C(C)C)C(=O)c1ccccc12	0	-1	-1	nt	5.5*	nt	nt	DAX1 conf=4.6*;SF1 AF2mut Luc=6.4*
COc1ccc(-c2cc(=Nc3ccccc3)c3cc(C)ccc3o2)cc1	7.3*	0	22*	-1	5.1*	0	1	DAX1 conf=6.1*;SF1 AF2mut Luc=4.3*;hgDAF12 ag=18*;LXRb DAF12 ctr=1
O=C1NS(=O)c2cc([N+](=O)[O-])cc([N+](=O)[O-])c21 (centres undefined)	-1	-1	0	2	1	nt	nt
CCOc1ccc(-n2c(O)c(C=NCCN3CCNCC3)c(=O)[nH]c2=O)cc1	nt	nt	nt	2	nt	nt	nt
CC1(C)CN=C(NCc2ccccc2)S1	-1	-1	0	1	0	nt	nt
CN1C2(C)c3ccccc3C1(c1ccccc1)c1ccccc12	0	-1	-3	nt	-1	nt	nt
C[C@]12CC[C@@H](O)CC1=CC(=O)C1C2CC[C@]2(C)C(=O)[C@H](O)CC12 (some centres undefined)	1	0	0	0	0	nt	nt
Cc1ccc(-c2nn(Cc3ccccc3)cc2C=O)cc1	9.4*	0	8	2	3	0	4
O=c1[nH]c(=O)n(CC2CCCO2)c(O)c1/C=C1\C=Nc2ccccc21 (centres undefined)	6.1*	-1	5	5.4*!	0	0	4
CN1C2CNC(=O)CC1C1CCC2C1 (centres undefined)	-2	-1	2	0	0	nt	nt
O=C(NCCN1CCC2(CC1)C(=O)NCN2c1ccccc1)C(c1ccccc1)c1ccccc1	-2	-1	0	nt	1	nt	nt
COc1ccc(CN2Cc3cc(-c4ccc(OC)cc4)ccc3-n3nncc3C2)cc1	2	-1	14*	nt	-2	nt	nt	hgDAF12 ag=3;LXRb DAF12 ctr=0
O=C(NC1CCCCC1)N1Cc2ccc(Br)cc2-n2nncc2C1	-3	-1	5	nt	0	nt	nt
COC(=O)c1c(C)[nH]c(C(=O)C(Cc2ccccc2)N(C)C)c1C (centres undefined)	6.4*	0	2	0	0	nt	nt
COc1ccccc1-n1c(O)c(/C=N/NC(=S)Nc2ccccc2)c(=O)[nH]c1=S	-1	0	-1	nt	0	nt	nt
COc1ccc(CN2CCCC(C(=O)c3sccc3C)C2)cc1O (centres undefined)	0	-1	4	1	1	nt	nt
CC(=O)n1cc(C=C2C(=O)NC(=O)NC2=O)c2ccccc21	9.8*	1	-2	1	1	0	5
COc1ccc(-c2cc(=O)c3c(OC)c(OC)c(OC)cc3o2)cc1	-4	-2	0	-3	-2	nt	nt
CCOC(=O)[C@]12Cc3c(cc(OC)c(OC)c3OC)[C@H]1N(C)C(=O)c1cc(OC)ccc12	2	-1	0	nt	4.7*	nt	nt	DAX1 conf=9.5*;SF1 AF2mut Luc=14*
CN=C(SCc1cc2c(cc1Cl)OCO2)c1c(O)n(C)c(=O)n(C)c1=O	-3	-1	1	-1	-1	nt	nt
Nc1ccccc1C(=O)OCCOc1ccccc1	9.3*	0	11*	1	4.3*	2	7.5*
O=C(c1cc2c(s1)-c1ccccc1OC2)N1CCC2(CC1)OCCO2	3	0	14*	3	0	nt	nt	hgDAF12 ag=19*;LXRb DAF12 ctr=1
CN(C)C(=O)Oc1ccc(-c2cn3cc(Cl)ccc3n2)cc1	7.8*	1	17*	-1	6.1*	1	4	DAX1 conf=16*;SF1 AF2mut Luc=6.3*;hgDAF12 ag=15*;LXRb DAF12 ctr=1
SMILES	hcDAF12 agonist	ssDAF12 agonist	hgDAF12 agonist	DAX1 inh-1	DAX1 inh-2	LXRb hcDAF ctr	hcDAF12 ag	others
C=CCn1c(O)c(/C=C2/C=CC=N2)c(=O)[nH]c1=O	-1	-1	1	1	1	nt	nt
c1ccc2c(CN3CCOCC3)c[nH]c2c1	7.0*	-1	-1	1	0	0	5
O=c1[nH]cnc2nc(-c3ccc(N(CCCl)CCCl)cc3)[nH]c12	2	-1	8	1	5.5*	nt	nt	DAX1 conf=11*;SF1 AF2mut Luc=0
Brc1csc(N2CCNCC2)n1	-1	-1	-1	nt	nt	nt	nt
CCOC(=O)[C@]12Cc3ccccc3[C@H]1N(C(C)C)C(=O)c1cc(OC)ccc12	0	-1	-4	nt	7.0*	nt	nt	DAX1 conf=6.0*;SF1 AF2mut Luc=16*
COc1cc(CNCCc2c[nH]c3ccccc23)cc(OC)c1	8.5*	-1	0	1	0	0	1
CCn1c(=O)cc(OCC(=O)N2CCC3(CC2)OCCO3)c2ccccc21	1	-1	0	4.4*	1	nt	nt
C[C@H]1CCC/C=C/[C@@H]2C[C@H](O)C[C@H]2[C@H](O)/C=C/C(=O)O1	-3	-2	-1	-3	4.4*	nt	nt	DAX1 conf=10*;SF1 AF2mut Luc=2
COc1ccc(CN2Cc3cc(-c4ccccc4)ccc3-n3nncc3C2)cc1	-1	-1	3	nt	-1	nt	nt
CN1CCN(C(=O)COc2ccc(N(C)S(=O)(=O)c3ccc(F)cc3)cc2)CC1	-1	-1	0	-1	1	nt	nt
CCOC(=O)c1c(C)[nH]c(C(=O)C(Cc2ccccc2)N(C)C)c1C (centres undefined)	-2	-1	3	0	-1	nt	nt
CCOP(=O)(OCC)C1(O)C(=O)Nc2ccccc21 (centres undefined)	7.1*	0	0	1	0	0	3
